Screens: PubChem, several laboratories
Only some compounds are listed: those with a hit (about 2.1% of all), similar ones and a draw of the others.
PLC-gamma1 inh: blocks human PLC-gamma1 enzyme activity; P19174; purified PLC-gamma1, fluorogenic substrate, fluorescence; inhibition, % at 12.2 µM; actives 0.84% (n = 370,000); AID 720700; in the data active = inhibition above about 9.5%
ADAM17 inh: inhibitors of human ADAM17. actives 0.83% (n = 370,000). P78536. inhibition, % at 6.95 µM. recombinant ADAM17, EDANS/DABCYL FRET peptide cleavage;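 active = inhibition above the mean of compounds lying between control limits plus 3 SD, set per campaign, cut at about 8.5% in these data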
ADAM10 inh: inhibits human ADAM10; actives 0.62% (n = 370,000); inhibition, % at 7 µM; O14672; recombinant ADAM10, EDANS/DABCYL FRET peptide cleavage, 3 h;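 active = inhibition above a per-campaign cutoff equal to the mean of compounds falling between control-based bounds plus 3 SD, cut at about 20% in these data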
Rce1 inh: yeast Ras-converting enzyme inhibition. AID 2563. actives 0.27% (n = 290,000). calls only. yeast membranes, quenched prenylated peptide cleavage fluorescence. Q03530;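 active = fall in fluorescence gain of 50% or more versus controls, with final raw signal at or below 3038400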
Target sequence (Q03530 whole entry, looked up): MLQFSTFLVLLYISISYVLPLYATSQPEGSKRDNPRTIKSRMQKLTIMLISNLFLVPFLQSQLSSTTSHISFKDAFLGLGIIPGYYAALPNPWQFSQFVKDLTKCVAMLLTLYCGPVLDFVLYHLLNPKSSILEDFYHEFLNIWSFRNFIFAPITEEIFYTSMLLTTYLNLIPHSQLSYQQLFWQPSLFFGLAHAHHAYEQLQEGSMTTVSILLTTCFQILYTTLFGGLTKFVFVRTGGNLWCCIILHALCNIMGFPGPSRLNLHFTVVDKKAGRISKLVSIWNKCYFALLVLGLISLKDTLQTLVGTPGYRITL
PLC-beta3 inh: PLC-beta3 (human) inhibition, primary screen; inhibition, % at 12.2 µM; actives 0.18% (n = 370,000); Purified PLC-beta3, fluorogenic substrate, fluorescence; Q01970; in the data active = inhibition above about 11%
ADAM10 confirm: confirmation of inhibitors of human ADAM10 | shares compounds with ADAM10 inh | ADAM10 QFRET peptide cleavage, EDANS fluorescence | inhibition, % at 6.95 µM | actives 1% (n = 2,100);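 active = inhibition above about 20% chosen separately for each screening run, limit read from the data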
ADAM17 counter: inhibits human ADAM17 in ADAM10 exosite counter-screen; shares compounds with ADAM10 inh; ADAM17 QFRET peptide cleavage, EDANS fluorescence; inhibition, % at 6.95 µM; actives 0.5% (n = 2,100);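 active = mean triplicate inhibition above the solvent-only control wells' mean plus 3 SD, cut at about 12% in these data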
Of the large screens only hits and unclear results are named; the others gave an inactive call (follow-up assays come after a bar, where shown).

O=C(CNC(=O)c1nc[nH]c1C(=O)N1CCc2ccccc2C1)OCc1ccccc1	ADAM10 inh 22 | ADAM10 confirm inactive | ADAM17 counter inactive
COc1cccc(NC(=O)Nc2nc3ncccn3c2-c2ccc(C)cc2)c1	none (no result: Rce1 inh)
COc1nccnc1NS(=O)(=O)c1ccc(NC(=O)c2cccc(C)c2)cc1	none
COc1ccc(-c2n[nH]c(C)c2-c2ccc(Cl)cc2)c(O)c1	ADAM10 inh 20 | ADAM10 confirm inactive | ADAM17 counter inactive
Cn1cc([N+](=O)[O-])c(C(=O)Nc2cc(Oc3cccnc3)cc([N+](=O)[O-])c2)n1	none
CCCCOc1ccc(C(=O)NC2CCCCN(Cc3ccc(C)cc3)C2=O)cc1 (configuration not stated)	none (no result: Rce1 inh)
COc1ccc(C2Nc3ccccc3C(=O)N2Cc2ccccc2)cc1OC (configuration not stated)	none
CC(C)C[C@H](NC(=O)c1[nH]cnc1C(=O)N[C@H](C)c1ccccc1)C(=O)OC(C)(C)C	ADAM10 inh 25 | ADAM10 confirm inactive | ADAM17 counter inactive
C=C(C)COc1ccc(-c2nc(N)ncc2-c2ccc(OC)c(OC)c2)c(O)c1	none
COc1cc(Br)cc(CNc2ccc(F)c([N+](=O)[O-])c2)c1O	ADAM10 inh 20 | ADAM10 confirm inactive | ADAM17 counter inactive
Cc1ccc(NC(=O)c2nc[nH]c2C(=O)N[C@@H](C)c2ccccc2)cc1	ADAM10 inh 24 | ADAM10 confirm inactive | ADAM17 counter inactive
CC(=O)Nc1ccc2c(c1)nc1n2CCOC1	ADAM10 inh 84 | ADAM10 confirm inactive | ADAM17 counter inactive
CN(C)c1ccc(C(CNS(=O)(=O)c2ccc(F)cc2)c2c[nH]c3ccccc23)cc1 (configuration not stated)	ADAM10 inh 22 | ADAM10 confirm inactive | ADAM17 counter inactive
C[C@H](NC(=O)C[C@@H]1C=C[C@@H](NC(=O)CN2CCOCC2)[C@@H](CO)O1)c1ccccc1	none (no result: Rce1 inh)
O=C(Nc1ccc(OC(F)F)c(Cl)c1)C(c1ccccc1)c1ccccc1	ADAM17 inh 14, ADAM10 inh 28 | ADAM10 confirm inactive | ADAM17 counter inactive
O=C(N[C@@H](Cc1ccccc1)C(=O)OCc1ccccc1)c1nc[nH]c1C(=O)NCc1ccccc1	ADAM10 inh 21 | ADAM10 confirm inactive | ADAM17 counter inactive
Cc1cccc(CCNC(=O)CCc2nc(-c3ccccc3F)no2)c1	ADAM10 inh 20 (no result: Rce1 inh) | ADAM10 confirm inactive | ADAM17 counter inactive
Cc1[nH]nc(-c2ccc(O)cc2O)c1-c1ccc(Cl)cc1	ADAM10 inh 20 | ADAM10 confirm inactive | ADAM17 counter inactive
c1ccc(-c2ccccc2OCCCCn2ccnc2)cc1	none
OC(c1cccc(F)c1)c1ncc(-c2ccc(C(F)(F)F)cc2)[nH]1 (configuration not stated)	none (no result: Rce1 inh)
CCOC(=O)C1CCN(C(=O)CN2C(=O)C(CC)Oc3ccccc32)CC1 (configuration not stated)	none
Cn1cc(Cc2ccc(C(=O)N3CCCCC3)cn2)c2ccccc21	none (no result: Rce1 inh)
COc1ccc(S(=O)(=O)NC2CCN(C#N)CC2)cc1	none (no result: Rce1 inh)
CCCC/C=C1/[C@@H](CC)N(Cc2ccc(OC)cc2OC)C2=N[C@@H](c3ccccc3)CC(=O)N21	none (no result: Rce1 inh)
O=C(NCc1nc2ccccc2[nH]1)C1=C[C@H](c2coc3ccccc3c2=O)C[C@H](OCc2ccc(CO)cc2)O1	ADAM10 inh 24 | ADAM10 confirm inactive | ADAM17 counter inactive
CC(C)C[C@H](NC(=O)c1nc[nH]c1C(=O)NC(c1ccccc1)c1ccccc1)C(=O)OCc1ccccc1	ADAM10 inh 23 | ADAM10 confirm inactive | ADAM17 counter inactive
O=C(NC1CCCc2ccccc21)c1cccc(S(=O)(=O)N2CCN(c3ccccc3)CC2)c1 (configuration not stated)	ADAM17 inh 9.5, ADAM10 inh 20 | ADAM10 confirm inactive | ADAM17 counter inactive
CCc1nnc(NS(=O)(=O)c2ccc(NC(=O)c3ccccc3)cc2)s1	none
CCCCNC(=O)c1nc(-c2ccccc2)oc1-c1ccc(Cl)cc1	none (no result: Rce1 inh)
O=C(N[C@@H]1CCC(=O)N(CC[C@H](Oc2ccccc2)c2ccccc2)CC1)OCc1ccccc1	ADAM10 inh 20 | ADAM10 confirm inactive | ADAM17 counter inactive
Cc1ccc(SCCC(=O)OCC(=O)Nc2ccc(C(N)=O)cc2)cc1	ADAM10 inh 95 (no result: Rce1 inh) | ADAM10 confirm inactive | ADAM17 counter inactive
CCCN(CC(=O)Nc1ccccc1OC)C(=O)c1ccc(COc2ccccc2)o1	none (no result: Rce1 inh)
Nc1ccc(S(=O)(=O)N2CCCc3ccccc32)cc1	ADAM10 inh 24 | ADAM10 confirm inactive | ADAM17 counter inactive
O=C(NC(=S)Nc1ccc(S(=O)(=O)Nc2nccs2)cc1)c1ccccc1	none
O=C(Cc1ccc(Br)cc1)NC1CCSC1=O (configuration not stated)	none
CN(C)S(=O)(=O)c1cccc(NC(=O)COC(=O)CCSc2ccc(Cl)cc2)c1	ADAM10 inh 21 | ADAM10 confirm inactive | ADAM17 counter inactive
CCC(C)(C)NC(=O)C(c1ccc(OC)cc1)N(CC1CCCO1)C(=O)CCC(=O)Nc1cc(C)on1 (configuration not stated)	none (no result: Rce1 inh)
COc1ccc(CC(=O)Nc2nc(-c3ccc(F)c(F)c3)cs2)cc1	none
Cc1cc(C)c(C#N)c(SCc2ccccc2)n1	ADAM10 inh 23 | ADAM10 confirm inactive | ADAM17 counter inactive
COc1ccc(-c2cc(-c3ccc(C)cc3)n[nH]2)c(O)c1	ADAM10 inh 33 | ADAM10 confirm inactive | ADAM17 counter inactive
Cc1ccc(C(=O)Nc2ccccc2Oc2ccccc2)cc1[N+](=O)[O-]	ADAM10 inh 22 | ADAM10 confirm inactive | ADAM17 counter inactive
COc1ccc(NS(=O)(=O)c2ccc(-c3ccccn3)s2)cc1	ADAM10 inh 22 | ADAM10 confirm inactive | ADAM17 counter inactive
O=C(CSCC(=O)N1CCOCC1)Nc1nc(-c2ccccc2)cs1	none (no result: Rce1 inh)
CCN1CCN(C(=S)c2ccc(OC)cc2)CC1	none
COc1ccc(C2=Nn3c(nnc3-c3ccccc3F)SC2)cc1OC1CCOC1 (configuration not stated)	none (no result: Rce1 inh)
Cc1cccc(CC(=O)NCCS(=O)(=O)N2CCN(c3ccccc3)CC2)c1	none (no result: Rce1 inh)
CCOC(=O)N1CCN(C(=O)C[C@@H]2C[C@@]3(C(=O)OCC)CCCC=C3N(CCc3ccc(OC)c(OC)c3)C2=O)CC1	none (no result: Rce1 inh)
COc1ccc(C2=NOC(C(=O)Nc3ccc4c(c3)OCO4)C2)cc1 (configuration not stated)	ADAM10 inh 22 | ADAM10 confirm inactive | ADAM17 counter inactive
CC1CCCCN1S(=O)(=O)c1cc2c(=O)nc3ccccn3c2cc1Cl (configuration not stated)	none (no result: Rce1 inh)
O=C(Oc1cccc(NC(=O)c2ccco2)c1)c1ccc(Br)c(S(=O)(=O)N2CCCCC2)c1	ADAM17 inh 13, ADAM10 inh 28 (no result: Rce1 inh) | ADAM10 confirm inactive | ADAM17 counter inactive
COc1ccccc1NC(=O)c1ccccc1NC(=O)c1cccs1	ADAM10 inh 21 | ADAM10 confirm inactive | ADAM17 counter inactive
